# Results filed as inconclusive are left out. Entries that show only a call come without a potency. The source made the active and inactive calls. Calls come from the whole dose curve; as a rule, active = well fitted inhibition curve with a large enough effect; inconclusive = small, poorly fitted or top-dose-only effect; inactive = flat fitted curve, though single readings scatter.
# Test system: CP191
# Assay: qHTS profiling for inhibitors of Plasmodium falciparum proliferation (AID 504749); note: nearly all actives have a fitted effect of over 60% in size
# Settings: P. falciparum in erythrocytes, SYBR Green DNA, 72 h; series mostly up to 28.7 µM
# How it was run: (§1)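 Readout was DNA-dye fluorescence from lysed cultures, ex 485/em 535 nm. Parasitized red cells had grown 72 h with compound; data scaled between 0.29 uM artemisinin and DMSO wells and corrected using vehicle-only plates.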
# Potency is the fitted concentration of half-maximal effect.
row,SMILES,Potency
1,COc1ccc(-c2ccc3cc(C(=O)O)ccc3c2)cc1C12CC3CC(CC(C3)C1)C2,inactive
2,O=NN(CCCl)C(=O)NC1CCCCC1,inactive
3,CC[C@H](C)C(=O)O[C@H]1C[C@@H](C)C=C2C=C[C@H](C)[C@H](CC[C@@H]3C[C@@H](O)CC(=O)O3)[C@H]21,inactive
4,Cc1cccc(Nc2ccncc2S(=O)(=O)NC(=O)NC(C)C)c1,inactive
5,CN1CCN(c2c(F)cc3c(=O)c(C(=O)O)cn(CCF)c3c2F)CC1,inactive
6,CCOC(=O)[C@H](CCc1ccccc1)N[C@H]1CS[C@H](c2cccs2)CN(CC(=O)O)C1=O,inactive
7,N=C(N)c1ccc(OCCCCCOc2ccc(C(=N)N)cc2)cc1,398 nM (active)

# Test system: CP192
# Assay: as above
# Settings: P. falciparum in erythrocytes, SYBR Green DNA, 72 h; series mostly up to 28.7 µM
# How it was run: as §1
row,SMILES,Potency
1,NC(=O)N1c2ccccc2CC(=O)c2ccccc21,inactive
2,CNS(=O)(=O)Cc1ccc2[nH]cc(CCN(C)C)c2c1,inactive
3,CCCc1cc(C(N)=S)ccn1,inactive
4,CCCN[C@H]1CCc2nc(N)sc2C1,inactive
5,COc1ccc(C(=O)CC(=O)c2ccc(C(C)(C)C)cc2)cc1,inactive
6,CC(C)Cn1cnc2c(N)nc3ccccc3c21,inactive
7,Nc1nc(N)nc(-c2cc(Cl)ccc2Cl)n1,inactive
8,OC(Cn1cncn1)(Cn1cncn1)c1ccc(F)cc1F,inactive
9,CC(C)OC(=O)C(C(=O)OC(C)C)=C1SC=CS1,inactive
10,NCCCC(O)(P(=O)(O)O)P(=O)(O)O,inactive
11,CC1=CC(=O)c2ccccc2C1=O,inactive
12,Nc1ccc(S(=O)(=O)Nc2ccccn2)cc1,inactive
13,Cc1noc(NS(=O)(=O)c2ccc(N)cc2)c1C,inactive
14,O=c1cc(O)c(Cl)c[nH]1,inactive
15,Cn1nnc2c(C(N)=O)ncn2c1=O,inactive
16,CNC1CCCN(c2c(F)cc3c(=O)c(C(=O)O)cn(C4CC4)c3c2OC)C1 (stereo unspecified),inactive
17,C#CCN[C@@H]1CCc2ccccc21,inactive
18,COc1cc(NCc2ccc3nc(N)nc(N)c3c2C)cc(OC)c1OC,3010 nM (active)
19,N[C@@H](C(=O)N[C@@H]1C(=O)N2C(C(=O)O)=C(Cl)CS[C@H]12)c1ccccc1,inactive
20,CN(C)CCc1c[nH]c2ccc(CS(=O)(=O)N3CCCC3)cc12,inactive
21,C[C@]12C=CC(=O)C=C1CC[C@@H]1[C@@H]2C(=O)C[C@@]2(C)[C@H]1CC[C@]2(O)C(=O)CO,inactive
22,Nc1[nH]c(=O)ncc1F,inactive
23,COc1ccc(-c2ccc3cc(C(=O)O)ccc3c2)cc1C12CC3CC(CC(C3)C1)C2,inactive
24,O=NN(CCCl)C(=O)NC1CCCCC1,inactive
25,CC[C@H](C)C(=O)O[C@H]1C[C@@H](C)C=C2C=C[C@H](C)[C@H](CC[C@@H]3C[C@@H](O)CC(=O)O3)[C@H]21,inactive
26,Cc1cccc(Nc2ccncc2S(=O)(=O)NC(=O)NC(C)C)c1,inactive
27,CN1CCN(c2c(F)cc3c(=O)c(C(=O)O)cn(CCF)c3c2F)CC1,inactive
28,CCOC(=O)[C@H](CCc1ccccc1)N[C@H]1CS[C@H](c2cccs2)CN(CC(=O)O)C1=O,inactive
29,N=C(N)c1ccc(OCCCCCOc2ccc(C(=N)N)cc2)cc1,1070 nM (active)

# Source: PubChem BioAssay (NCATS)
